According to PubChem BioAssay (EPA / NIEHS):
Active and inactive are the calls of the source. The calls were made as follows: active = hit-call score of the fitted dose curve at least 0.9, where 1 is the maximum; inactive = score below 0.9.

Columns and labels:
Conditions in all cases: mRNA level, 48 h; actives raise or lower the signal
CYP2C8 (gene 1558) = assay: LTEA_HepaRG_CYP2C8: Life Technologies and Expression Analysis (LTEA) Assay for CYP2C8 using HepaRG (AID 2283483)
Summary of the method: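 CYP2C8 expression measured by TaqMan qRT-PCR and normalized to three housekeeping genes. HepaRG cultures were treated for 48 h with an eight-point half-log series topping at 100 uM, vehicle 0.5% DMSO, duplicates; fitted both directions against DMSO.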

CYP2C9 (gene 1559) = assay: LTEA_HepaRG_CYP2C9: Life Technologies and Expression Analysis (LTEA) Assay for CYP2C9 using HepaRG (AID 2283484)
Summary of the method: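 CYP2C9 transcript level, quantified by TaqMan qRT-PCR against three housekeeping genes, was fitted bidirectionally relative to 0.5% DMSO. HepaRG cultures were treated 48 h, in duplicate, at eight half-log concentrations topping at 100 uM.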

CYP2E1 (gene 1571) = assay: LTEA_HepaRG_CYP2E1: Life Technologies and Expression Analysis (LTEA) Assay for CYP2E1 using HepaRG (AID 2283485)
Summary of the method: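 Readout is qRT-PCR of CYP2E1 mRNA, normalized to three housekeeping genes and fitted bidirectionally against 0.5% DMSO. HepaRG cells were dosed 48 h at eight concentrations, highest 100 uM with half-log dilutions.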

CYP4A11 (gene 1579) = assay: LTEA_HepaRG_CYP4A11: Life Technologies and Expression Analysis (LTEA) Assay for CYP4A11 using HepaRG (AID 2283486)
Summary of the method: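 Differentiated HepaRG cells, serum-free induction medium, exposed 48 h in duplicate to 8-point half-log series from 100 uM in 0.5% DMSO. CYP4A11 mRNA measured by qRT-PCR, normalized to ACTB, GAPDH, POLR2A; bidirectional fit versus DMSO.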

[1] = read-out: DNA damage-inducible transcript 3 (DDIT3), DDIT3 (gene 1649); assay: LTEA_HepaRG_DDIT3: Life Technologies and Expression Analysis (LTEA) Assay for DNA damage-inducible transcript 3 (DDIT3) using HepaRG (AID 2283488)
Summary of the method: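 Cells are human HepaRG liver cells treated for 48 h with eight half-log concentrations up to 100 uM in 0.5% DMSO. Transcript levels come from qRT-PCR normalized to three housekeeping genes, with activity fitted in both directions relative to vehicle.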

[2] = read-out: Pro-epidermal growth factor (Homo sapiens) (UniProt P01133); assay: LTEA_HepaRG_EGF: Life Technologies and Expression Analysis (LTEA) Assay for Epidermal growth factor (EGF) using HepaRG (AID 2283489)
Summary of the method: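 Differentiated human HepaRG cells, plated 48 h then switched to serum-free induction medium, were exposed for 48 h to test chemicals (8-point half-log series, top 100 uM, 0.5% DMSO). EGF mRNA was quantified by qRT-PCR, normalized to ACTB, GAPDH, POLR2A.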

[3] = read-out: Early growth response protein 1 (EGR1) transcription factor, EGR1 (gene 1958); assay: LTEA_HepaRG_EGR1: Life Technologies and Expression Analysis (LTEA) Assay for Early growth response protein 1 (EGR1) transcription factor using HepaRG (AID 2283490)
Summary of the method: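 EGR1 transcript levels quantified by qRT-PCR (Fluidigm arrays) against three housekeeping genes after 48 h chemical exposure of HepaRG cells. Eight-point half-log series topping at 100 uM, 0.5% DMSO vehicle, analyzed for gain or loss.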

[4] = read-out: Ezrin (EZR), EZR (gene 7430); assay: LTEA_HepaRG_EZR: Life Technologies and Expression Analysis (LTEA) Assay for Ezrin (EZR) using HepaRG (AID 2283491)
Summary of the method: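 Differentiated human HepaRG cells, 48 h after plating, were exposed in serum-free induction medium for 48 hours to eight half-log concentrations up to 100 uM in 0.5% DMSO. EZR mRNA was measured by TaqMan qRT-PCR, normalized to ACTB, GAPDH and POLR2A, and fitted bidirectionally against DMSO.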

[5] = read-out: Cytochrome P450 3A7 (Homo sapiens) (UniProt P24462); assay: LTEA_HepaRG_CYP3A7: Life Technologies and Expression Analysis (LTEA) Assay for CYP3A7 using HepaRG (AID 2283492)
Summary of the method: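 HepaRG cells plated 48 h, then dosed in serum-free induction medium for 48 h at 8 concentrations (top 100 uM, half-log steps, 0.5% DMSO). CYP3A7 mRNA by qRT-PCR, normalised to ACTB/GAPDH/POLR2A; bidirectional fit versus DMSO.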

[6] = read-out: Cytochrome P450 3A4 (Homo sapiens) (UniProt P08684); assay: LTEA_HepaRG_CYP3A4: Life Technologies and Expression Analysis (LTEA) Assay for CYP3A4 using HepaRG (AID 2283487)
Summary of the method: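 Differentiated HepaRG cells in serum-free induction medium exposed in duplicate for 48 h to 8 half-log concentrations up to 100 uM in 0.5% DMSO. CYP3A4 mRNA measured by qRT-PCR normalized to ACTB, GAPDH and POLR2A; bidirectional fit versus DMSO.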

Measured: AC50

Sequence of Cytochrome P450 3A7 (Homo sapiens) (P24462 whole entry, looked up): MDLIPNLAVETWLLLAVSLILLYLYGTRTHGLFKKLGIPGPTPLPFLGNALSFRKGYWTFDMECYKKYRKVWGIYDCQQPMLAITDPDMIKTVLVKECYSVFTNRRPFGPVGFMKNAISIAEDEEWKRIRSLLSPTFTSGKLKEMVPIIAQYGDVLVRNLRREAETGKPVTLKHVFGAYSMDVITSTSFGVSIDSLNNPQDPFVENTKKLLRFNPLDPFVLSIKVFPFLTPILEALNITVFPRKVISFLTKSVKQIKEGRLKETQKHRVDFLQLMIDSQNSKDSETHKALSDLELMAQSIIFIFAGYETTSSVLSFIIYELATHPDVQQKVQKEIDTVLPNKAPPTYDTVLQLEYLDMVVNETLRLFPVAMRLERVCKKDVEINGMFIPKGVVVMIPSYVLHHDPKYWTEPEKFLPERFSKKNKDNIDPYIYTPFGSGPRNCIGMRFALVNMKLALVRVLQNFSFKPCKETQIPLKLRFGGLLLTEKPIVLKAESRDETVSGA
Sequence of Cytochrome P450 3A4 (Homo sapiens) (P08684 whole entry, looked up): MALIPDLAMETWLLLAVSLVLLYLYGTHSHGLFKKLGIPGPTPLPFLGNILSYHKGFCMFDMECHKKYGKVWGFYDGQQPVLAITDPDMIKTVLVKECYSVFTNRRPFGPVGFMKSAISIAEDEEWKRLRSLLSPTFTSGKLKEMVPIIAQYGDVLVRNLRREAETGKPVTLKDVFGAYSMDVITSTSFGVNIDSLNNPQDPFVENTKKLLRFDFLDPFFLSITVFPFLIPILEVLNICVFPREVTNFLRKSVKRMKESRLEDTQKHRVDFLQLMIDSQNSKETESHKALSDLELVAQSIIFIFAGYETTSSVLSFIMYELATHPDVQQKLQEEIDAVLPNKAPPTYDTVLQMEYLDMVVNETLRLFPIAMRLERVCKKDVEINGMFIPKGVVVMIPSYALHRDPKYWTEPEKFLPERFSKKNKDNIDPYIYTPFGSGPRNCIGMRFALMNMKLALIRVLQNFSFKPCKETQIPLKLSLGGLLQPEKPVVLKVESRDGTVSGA

CCCCOC(=O)CCCCC(=O)OCCCC
not listed: [6]
inactive: all other assays above

CCCC[C@H]1CN(CC2CCOCC2)C(=O)OC12CCN(C1(C)CCN(C(=O)c3c(C)ncnc3C)CC1)CC2
not listed: [6]
inactive: all other assays above

O=C1CCCCC1
not listed: CYP2C8 (gene 1558)
inactive: all other assays above

CC(=O)[C@@]1(O)CC[C@H]2[C@@H]3CCC4=CC(=O)CC[C@]4(C)[C@H]3CC[C@@]21C
inactive: [1] | [2] | [3] | [4]

CC(COCC(C)OC(=O)c1ccccc1)OC(=O)c1ccccc1 (configuration not stated)
not listed: [6]
inactive: all other assays above

CC(C)OC(=O)C(C)(C)Oc1ccc(C(=O)c2ccc(Cl)cc2)cc1
active: CYP4A11 (gene 1579) 3.85 µM | [4] 0.536 µM
not listed: [6]
inactive: all other assays above

C/C=C/C=C/C(=O)O
not listed: [2] | [6]
inactive: all other assays above

S=c1[nH]c2ccccc2s1
not listed: [6]
inactive: all other assays above

CC(=O)OCC(COC(C)=O)OC(C)=O
not listed: [6]
inactive: all other assays above

CC(=O)CC(c1ccccc1)c1c(O)c2ccccc2oc1=O (configuration not stated)
active: CYP2E1 (gene 1571) 73.8 µM | [5] 34.7 µM
not listed: [6]
inactive: all other assays above

O=[Si]=O
not listed: [2] | [6]
inactive: all other assays above

OCC(CO)n1cnc(-c2ccc(F)cc2)c1-c1ccnc(Oc2ccccc2)n1
active: CYP2E1 (gene 1571) 15.5 µM | CYP4A11 (gene 1579) 16.9 µM | [3] 20.7 µM | [5] 7.88 µM
not listed: [6]
inactive: all other assays above

O=NO
not listed: [6]
inactive: all other assays above

CCCCC(CC)CO (configuration not stated)
not listed: [6]
inactive: all other assays above

CCOCCOCCO
not listed: [6]
inactive: all other assays above

CN(C)CCCN1c2ccccc2Sc2ccc(Cl)cc21
active: CYP2E1 (gene 1571) 13.3 µM | CYP4A11 (gene 1579) 84.7 µM | [1] 61.3 µM | [3] 88.2 µM
not listed: [6]
inactive: all other assays above

CCC(C)N(C)C(=O)c1cc2ccccc2c(-c2ccccc2Cl)n1 (configuration not stated)
active: CYP2C8 (gene 1558) 1.77 µM | CYP2E1 (gene 1571) 14.1 µM | CYP4A11 (gene 1579) 15.4 µM | [1] 46.6 µM
not listed: [6]
inactive: all other assays above

Cn1cnc2c1c(=O)[nH]c(=O)n2C
inactive: [1] | [2] | [3] | [4]

N[C@@H](Cc1c[nH]c2ccccc12)C(=O)O
not listed: [6]
inactive: all other assays above

O=C(O)c1cccnc1
not listed: CYP2C9 (gene 1559)
inactive: all other assays above

CC(=O)O[C@]1(C(C)=O)CC[C@H]2[C@@H]3C=C(Cl)C4=CC(=O)[C@@H]5C[C@@H]5[C@]4(C)[C@H]3CC[C@@]21C
active: CYP2C9 (gene 1559) 50 µM | CYP2E1 (gene 1571) 36.9 µM | [1] 18.5 µM
not listed: [6]
inactive: all other assays above

COC(=O)CCCC(=O)OC
not listed: [6]
inactive: all other assays above

CC(=O)S[C@H](C(=O)N[C@H]1Cc2ccccc2[C@H]2CCC[C@@H](C(=O)O)N2C1=O)C(C)C
not listed: CYP2E1 (gene 1571) | [6]
inactive: all other assays above

Cc1cc(Cc2ccc(N)c(C)c2)ccc1N
active: CYP2E1 (gene 1571) 24.6 µM | [2] 50 µM | [5] 10.8 µM
not listed: [6]
inactive: all other assays above

CCCCCCCCCC[N+](C)(C)[O-]
not listed: [6]
inactive: all other assays above
